A selection: hits, their analogues and other compounds. The true share with any hit is near 4.8%.
DRD3 agonist: activates the human D3 dopamine receptor. D3R DiscoveRx beta-arrestin cells, luminescence, 90 min. max activation, %. 410,000 compounds, 0.58% hits; in the data active means max activation above about 30%; further: 0% is about no effect
Target sequence (P35462 whole entry, looked up): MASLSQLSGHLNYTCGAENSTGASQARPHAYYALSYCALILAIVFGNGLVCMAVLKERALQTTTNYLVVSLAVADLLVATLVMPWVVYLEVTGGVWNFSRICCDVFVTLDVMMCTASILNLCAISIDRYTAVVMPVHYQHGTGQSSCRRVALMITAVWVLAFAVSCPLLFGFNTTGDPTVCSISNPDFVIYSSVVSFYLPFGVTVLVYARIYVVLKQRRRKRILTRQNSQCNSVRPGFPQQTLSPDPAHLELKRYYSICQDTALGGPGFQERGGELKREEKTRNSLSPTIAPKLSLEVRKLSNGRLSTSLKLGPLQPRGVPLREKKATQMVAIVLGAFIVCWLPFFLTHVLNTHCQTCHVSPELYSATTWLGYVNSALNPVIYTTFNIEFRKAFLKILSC
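Agonist mode: compounds and dopamine controls were applied to plated cells for 90 min at 37 degrees C after an overnight attachment at 1500 cells/well. Luminescent read-out followed 30 - 60 minutes at room temperature with DiscoveRx detection reagent.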
S2 tox: viability counter-screen for ATXN expression inhibitors; S2 cells (HEK-293 line with an ATXN2-luciferase reporter) viability, CellTiter-Fluor protease fluorescence, 24 h; Potency, µM (titrated, usually from 56.7 µM), most hits filed as cytotoxic; 400,000 compounds, 0.49% hits; AID 651635; further: potency means the concentration at half of the fitted maximal effect; nearly all actives have a fitted effect of over 40% in size
D3 antag: D3 dopamine receptor (human) antagonism | P35462 | D3R cells, DiscoveRx beta-arrestin luminescence, antagonist mode; active compounds read low | max response, negative = inhibition, % | 360,000 compounds, 2.5% hits | AID 652054; in the data active means max response below about -50%; inconclusive means no clear call, values can overlap the other calls; further: on the % scale 0 is the no-effect control and ±100 the full control effect
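Cells plated overnight at 1500 cells/well, then exposed to library compounds with dopamine controls for 90 minutes at 37 degrees C. DiscoveRx reagent added for 30–60 minutes at room temperature; luminescence read, quantitative HTS format.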
TGFb SMAD3 inh: TGF-b pathway inhibition; HepG2 CAGA-GFP TGF-b/SMAD3 reporter, GFP fluorescence, 18 h; TGF-beta stimulated, 500 pg/mL final; AID 588855; 410,000 compounds, 1.2% hits; Potency, µM (highest dose often 46.1 µM), for the others: top-dose activity, negative = inhibition, actives largely listed as inhibitors; further: potency means the concentration at half of the fitted maximal effect; on the % scale 0 is the no-effect control and ±100 the full control effect; nearly all actives have a fitted effect of over 65% in size
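Smad-responsive CAGA-GFP expression was quantified in HEPG2 cells exposed to compounds and 500 pg/mL final TGF-beta for 18 h at 37 degrees C; unstimulated wells defined full inhibition.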
HepG2 viability: HepG2 cytotoxicity, counter-screen for TGF-b inhibitors; HepG2 CAGA-GFP viability, ATP luminescence, 18 h; Potency, µM (top dose mostly 46.1 µM), for the others: top-dose activity change, negative = cytotoxicity, hits mostly cytotoxic; 410,000 compounds, 0.76% hits; further: potency means the concentration at half of the fitted maximal effect
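CellTiter-Glo luminescence gave cytotoxicity after 18 hours at 37 degrees C. The cells were HepG2 CAGA-GFP in 1% FBS DMEM, stimulated with 500 pg/mL TGF-beta after compound addition. %Activity was normalised to no-cell wells (complete cell-killing) and DMSO (no toxicity), and curves were fitted and classified.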
ATXN2 expr inh: reduces ATXN2 reporter expression in HEK-293 cells; HEK-293 ATXN2-luciferase reporter, luminescence, 24 h; Potency, µM (doses to about 57 µM), without a hit: top-dose activity change, negative = inhibition, most hits filed as inhibitors; 360,000 compounds, 0.72% hits; AID 1745845; further: potency means the concentration at half of the fitted maximal effect; on the % scale 0 is the no-effect control and ±100 the full control effect; nearly all actives have a fitted effect of over 55% in size
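qHTS (up to 57 uM final) was run with 24 h compound exposure of reporter cells at 37 °C. Each well was multiplexed: SteadyGlo luminescence measured ATXN2-luciferase expression after a fluorogenic Gly-Phe-AFC viability readout (25 uM final).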
The depositor's hits bear a star; i = inactive; ? = inconclusive; . = no result shown. Unless noted, the call rests on the fitted dose curve; in most records, active means well fitted curve in the direction sought with a large enough effect; inconclusive means small, poorly fitted or top-dose-only effect, or another doubt; inactive means no such curve, though single readings can be large; an effect the other way counts as inactive or inconclusive.

SMILES	DRD3 agonist	S2 tox	D3 antag	TGFb SMAD3 inh	HepG2 viability	ATXN2 expr inh
Cc1cccc(C)c1OCC(=O)N1CCC(c2nc3ccccc3o2)CC1	13	.	.	0%	-29%	.
CCOc1ccc(-n2c(SCC(=O)N3CCc4ccccc43)nc3c([nH]c4ccccc43)c2=O)cc1	-5	i	.	7%	-18%	3%
CCN(C(=O)C(=O)c1c(C)[nH]c2ccccc12)c1ccccc1	.	.	.	-12%	-4%	.
OCC(O)C1OC(c2ccco2)OC(CO)C1O (stereo unspecified)	6	i	4	1%	3%	-10%
CCc1ccc(/C=C2\SC(=S)N(CCCC(=O)NCCCN3CCOCC3)C2=O)cc1	-10	10µM*	-5	-16%	-41%	.
CC1(C)C[C@H](O)[C@]2(CO)[C@H](O)C[C@]3(C)C(=CCC4[C@@]5(C)CC[C@H](O)C(C)(C)C5CC[C@]43C)[C@@H]2C1 (stereo partly specified)	-7	?	-84*	?	11µM*	?
CCOc1cc2[nH]c(=O)n(CCCN3CCN(c4ccc(OC)cc4)CC3)c(=O)c2cc1OCC	-9	i	?	26%	6%	3%
CC(=O)Nc1ccc(NC(=O)c2nc(S(=O)(=O)Cc3ccc(F)cc3)ncc2Cl)cc1	-24	.	.	2.8µM*	4µM*	.
Cc1ccc(OCC(=O)Nc2ccc3c(c2)nc(CCN2CCN(c4ccccn4)CC2)n3C)cc1	7	?	-3	-3%	-12%	.
C/C(=N\NC(=O)c1ccccn1)c1ccc(Cl)cc1	4	i	-13	-2%	-2%	-6%
CCOC(=O)C1(CCOc2ccccc2)CCN(Cc2cccc(OC)c2)CC1	-12	?	-21	?	-25%	-20%
CCOc1cc(C(=O)NN=C2CCCC2)cc(OCC)c1OCC	-12	i	-51*	?	7%	-5%
Cc1oc(-c2cccc(Cl)c2)nc1CN1CCC(C(=O)N2CCN(c3ccccc3F)CC2)CC1	-12	?	-63*	?	-36%	-22%
CCN1C(=O)CC(C(C)C)N(C2CCCC2)c2nc(Nc3ccc(C(=O)NC4CCN(C)CC4)cc3OC)ncc21 (stereo unspecified)	4	.	10	?	-90%	?
CN1[C@@H]2CC[C@H]1CC(OC(=O)[C@@H](CO)c1ccccc1)C2 (stereo partly specified)	.	i	.	.	.	.
CCOC(=O)c1cc(-c2ccccc2)n(CCCC(=O)Nc2cc(C)ccc2OC)c1C	-1	.	.	-7%	-23%	.
COc1ccccc1N1CCN(CCCCN2C(=O)c3ccccc3C2=O)CC1	-7	i	-107*	14%	-28%	-8%
O=C1c2ccccc2C(=O)c2[nH]c(=O)[nH]c21	-8	.	?	1µM*	1.4µM*	?
ClC(Cl)(c1nnnn1-c1ccccc1)c1nnnn1-c1ccccc1	-8	?	-72*	?	11µM*	?
COc1cccc(-c2cc(C(=O)NCC3CCCO3)c3cc(C)cc(C)c3n2)c1 (stereo unspecified)	66*	?	34	-1%	15%	47%
CCOc1ccc(-c2ccc(SCC(=O)Nc3nnc(CC)s3)nn2)cc1	-2	i	8	4%	9%	9%
COc1ccc(Cl)c(-c2cc(C(=O)Nc3ccccc3)[nH]n2)c1	-19	i	0	5%	-28%	72%
Cc1ccc2nc(C3CCCCC3)c(CC(C)(C)C)n2c1	2	22µM*	33	?	-25%	-32%
O=C1OC(c2cccs2)=N/C1=C\c1ccc(-c2cccc(Cl)c2)o1	7	i	-3	2%	-22%	-14%
CCCn1c(COc2cccc(C)c2)nc2ccccc21	41*	i	.	-19%	-21%	11%
SMILES	DRD3 agonist	S2 tox	D3 antag	TGFb SMAD3 inh	HepG2 viability	ATXN2 expr inh
CCN(CC)CCN(C(=O)/C=C/c1cccs1)c1nc2ccc(F)cc2s1	-18	i	-71*	?	-40%	.
CC(=O)c1ccc(NC(=O)CCCc2nc(-c3cccc(C)c3)no2)cc1	2	?	.	-35%	-20%	-21%
COc1ccc(N=C2C(=O)N3c4c(cccc42)C(C)=CC3(C)C)cc1	-28	i	-50*	-1%	-21%	0%
Cc1ccc(C(=O)Nc2ccc3c(c2)OCCO3)cc1	-5	i	-12	17%	-26%	13µM*
CCOC(=O)/C=C1\CN(Cc2ccc(OC)cc2)S(=O)(=O)c2ccc(C(F)(F)F)cc21	.	.	.	?	-31%	.
O=c1ccc2c(-c3ccccc3)c3ccc(O)cc3oc-2c1	12	i	33	-97%	-3%	-6%
COc1ccc(C(CNC(=O)c2ccc(C)c(S(=O)(=O)N3CCCCC3)c2)N2CCCC2)cc1 (stereo unspecified)	-22	i	-24	13%	4%	9%
Cc1ccc(O)c(NC(=O)c2ccc(Br)c(S(=O)(=O)N3CCCCC3)c2)c1	-9	?	.	?	14µM*	?
O=C(CSc1ncc2c(n1)-c1ccccc1N(Cc1ccc(F)cc1)S2(=O)=O)c1ccc(Cl)cc1	10	i	.	3%	3%	-9%
Cc1ccc(NC(=O)COc2ccc(/C=C3/SC(=Nc4ccccc4)N(Cc4cccnc4)C3=O)cc2)cc1	0	?	52	-5%	2%	14µM*
CCc1ccc2oc(-c3cccc(N)c3)nc2c1	-4	i	-52*	-11%	-27%	67%
OC1(c2cccnc2)CCN(Cc2ccc3c(c2)CN(Cc2ccsc2)CCO3)CC1	.	i	.	.	.	.
COc1cc(CN2CCC(C)CC2)ccc1OCc1ccccc1	-25	i	?	?	-47%	-26%
CC1(C)C(N(O)C(=O)Nc2ccccc2)N(c2cccc(Cl)c2)C(=O)N1O (stereo unspecified)	-8	i	-5	4%	-12%	-9%
CN1CCN(c2ccc(-c3cc(NC=O)c4ncc(-c5ccc(F)cc5)n4c3)cc2)CC1	-13	?	?	?	-32%	0%
Cc1cc(/C=N/N2CCN(C)CC2)c(C)n1-c1ccccc1F	-9	i	-71*	2%	-4%	11%
Cc1ccc(Cn2c(C(C)Nc3nc(-c4ccc(Cl)cc4)cs3)nc3cc(C(=O)NCCCO)ccc32)cc1 (stereo unspecified)	-1	?	14	?	-5%	-32%
CCN1CCN(C(=O)c2cnn3c(C(F)F)cc(-c4ccc(C)cc4)nc23)CC1	4	.	-56*	-8%	-84%	.
O=C1N=c2ccccc2=C1c1sc(=S)n(-c2ccc(O)cc2)c1O	-10	i	-11	1%	-4%	-8%
Cc1ccc(NC(=O)Cn2nc(C)n3cccc3c2=O)c(C)c1	-3	.	.	16%	0%	.
CCN1CCCC1CNC(=O)c1ccc(Sc2ccc(F)cc2)c([N+](=O)[O-])c1 (stereo unspecified)	-8	i	-77*	1%	-4%	-12%
